Source: paper PMC5540273 (PLoS ONE, 2017)

Each compound was assayed on STK35. Details: concentration: 1 μM, replicates: in singlicate; n = 1.
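Also: KINOMEscan kinase panel screen.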

Row | Compound | %Inh [%]
1 | O=C(Nc1n[nH]c2nc(-c3nccs3)c(Br)cc12)C1CCCC1 [SB-742609] | 0
2 | CC1=C(C(=O)Nc2cc3cn[nH]c3cc2F)C(c2ccc(C(F)(F)F)cc2)CC(=O)N1 (centres unmarked) [GSK429286] | 0
3 | CSc1nn2c(=O)cc(N3CCOCC3)nc2n1Cc1cccc(C(F)(F)F)c1C [GSK2363608] | 0
4 | Cl.O=C(Nc1cccc(-c2nn3ncccc3c2-c2ccnc(Nc3cccnc3)n2)c1)c1c(F)cccc1F [GSK312879] | 0
5 | Cc1ccc(NC(=O)Nc2cccc(Cl)c2)cc1-c1ccc(C(=O)Nc2ccncc2)cc1 [GSK1398468] | 0
6 | CC(=O)Nc1nc2cnc(Nc3cc(NC(=O)c4cccc(CCC#N)c4)ccc3C)nc2s1 | 0
7 | COc1cccc(NC(=O)NC2CCN(c3ccnc(Nc4ccc(F)cc4)n3)C2)c1 (centres unmarked) [GSK1379721] | 0
8 | CS(=O)(=O)c1ccc(-c2nc3n(c2-c2ccncc2)CCC3)cc1 [SKF-105942] | 0
9 | CCCc1ccc(S(=O)(=O)NC2CCN(c3ccnc(Nc4ccc(F)cc4)n3)C2)cc1 (centres unmarked) [GSK1379715] | 0
10 | O=S(=O)(c1ccc(-c2ccnc3[nH]ccc23)cc1)N1CCCC1 [GSK846226] | 0
11 | Cc1ccc(NC(=O)Nc2cc(C(C)(C)C)nn2-c2ccccc2)cc1 [GSK1014915] | 0
12 | CN(C)CCN(C)C(=O)c1cc(-c2ccncc2)c(-c2ccc(Cl)c(O)c2)o1.Cl.Cl [SB-710397] | 0
13 | O=C(O)COc1ncnc2cc(-c3ccc4[nH]ncc4c3)sc12 | 0
14 | Cc1cccc(-c2nc(C)cc(Nc3ccncc3)n2)n1 [GSK257997] | 0
15 | O=C(Nc1n[nH]c2nc(-c3nccs3)c(Br)cc12)C1CC1 [SB-742251] | 0
16 | Nc1nc(-c2nccs2)c(-c2ccnc3ccccc23)s1 [GW693542] | 0
17 | CC(C)(C)c1ccc(C(=O)Nc2cn3cc(-c4cccnc4)ccc3n2)cc1 | 0

Row | Compound | %Inh [%]
18 | Cn1ccc2ncnc(Oc3ccc(NC(=O)Nc4ccccc4)cc3)c21 | 17
19 | Cl.c1ccc(-c2n[nH]cc2-c2ccnc(-c3ccc(CN4CCOCC4)cc3)c2)nc1 [GW776245] | 0
20 | COc1cc2ncn(-c3cc(OCC4CCCO4)c(C(N)=O)s3)c2cc1OC (centres unmarked) [GSK204607] | 90
21 | COc1ccc(C2=C(Nc3cccc(C(=O)O)c3)C(=O)NC2=O)cc1 [SB-390765] | 13
22 | Fc1cc(Cl)ccc1Nc1ccnc2cc(-c3ccc(CN4CCCCC4)o3)ccc12 [GW560116] | 0
23 | O=c1cc(N2CCOCC2)nc2n(Cc3cccc(Cl)c3Cl)ccn12 [GSK2286295] | 0
24 | O=C(Nc1ccccc1)Nc1cccc(Oc2ccc3nccn3n2)c1 | 11
25 | Nc1ncnc2[nH]c(-c3ccccc3)nc12 [AH5015] | 0
26 | Cc1cccc(-c2nc(-c3ccc(S(C)(=O)=O)cc3)sc2-c2ccnc(NCCc3ccccc3)c2)c1 | 9
27 | O=C(Nc1n[nH]c2cc(-c3cccc(F)c3F)ccc12)C1CC1 [SB-733894] | 0
28 | CN1C(=O)C(Nc2ccc(Cl)c(C(=O)O)c2)=C(c2ccc(Cl)cc2)C1=O [SB-404290] | 4
29 | Cn1cncc1-c1ccc2ncnc(Nc3ccc(OCc4ccccc4)cc3)c2c1 [GW320571] | 10
30 | Cn1ccc2ncnc(Oc3cccc(C(=O)Nc4ccccc4)c3)c21 | 0
31 | Fc1cc(Cl)ccc1Nc1ccnc2cc(I)ccc12 [GW551191] | 57
32 | COc1cc2ncnc(Nc3ccc4nc(-c5ccccc5)[nH]c4c3)c2cc1OC.Cl [GW282450] | 0
33 | COc1cccc(-c2cc(-c3c[nH]nc3-c3ccccn3)ccn2)c1 [GW680338] | 0
34 | COc1ccc(CNC(=O)NC2CCN(c3ccnc(Nc4cc(OC)c(OC)c(OC)c4)n3)C2)cc1 (centres unmarked) [GSK1379748] | 0

Each compound was assayed on STK36. Details: concentration: 1 μM, replicates: in singlicate; n = 1.

Row | Compound | %Inh [%]
35 | O=C(Nc1n[nH]c2nc(-c3nccs3)c(Br)cc12)C1CCCC1 [SB-742609] | 0
36 | CC1=C(C(=O)Nc2cc3cn[nH]c3cc2F)C(c2ccc(C(F)(F)F)cc2)CC(=O)N1 (centres unmarked) [GSK429286] | 0
37 | CSc1nn2c(=O)cc(N3CCOCC3)nc2n1Cc1cccc(C(F)(F)F)c1C [GSK2363608] | 0
38 | Cl.O=C(Nc1cccc(-c2nn3ncccc3c2-c2ccnc(Nc3cccnc3)n2)c1)c1c(F)cccc1F [GSK312879] | 96.7
39 | Cc1ccc(NC(=O)Nc2cccc(Cl)c2)cc1-c1ccc(C(=O)Nc2ccncc2)cc1 [GSK1398468] | 1
40 | CC(=O)Nc1nc2cnc(Nc3cc(NC(=O)c4cccc(CCC#N)c4)ccc3C)nc2s1 | 16
41 | COc1cccc(NC(=O)NC2CCN(c3ccnc(Nc4ccc(F)cc4)n3)C2)c1 (centres unmarked) [GSK1379721] | 0
42 | CS(=O)(=O)c1ccc(-c2nc3n(c2-c2ccncc2)CCC3)cc1 [SKF-105942] | 0
43 | CCCc1ccc(S(=O)(=O)NC2CCN(c3ccnc(Nc4ccc(F)cc4)n3)C2)cc1 (centres unmarked) [GSK1379715] | 0
44 | O=S(=O)(c1ccc(-c2ccnc3[nH]ccc23)cc1)N1CCCC1 [GSK846226] | 0
45 | Cc1ccc(NC(=O)Nc2cc(C(C)(C)C)nn2-c2ccccc2)cc1 [GSK1014915] | 0
46 | CN(C)CCN(C)C(=O)c1cc(-c2ccncc2)c(-c2ccc(Cl)c(O)c2)o1.Cl.Cl [SB-710397] | 0
47 | O=C(O)COc1ncnc2cc(-c3ccc4[nH]ncc4c3)sc12 | 0
48 | Cc1cccc(-c2nc(C)cc(Nc3ccncc3)n2)n1 [GSK257997] | 0
49 | O=C(Nc1n[nH]c2nc(-c3nccs3)c(Br)cc12)C1CC1 [SB-742251] | 1
50 | Nc1nc(-c2nccs2)c(-c2ccnc3ccccc23)s1 [GW693542] | 0
51 | CC(C)(C)c1ccc(C(=O)Nc2cn3cc(-c4cccnc4)ccc3n2)cc1 | 4

Row | Compound | %Inh [%]
52 | Cn1ccc2ncnc(Oc3ccc(NC(=O)Nc4ccccc4)cc3)c21 | 0
53 | Cl.c1ccc(-c2n[nH]cc2-c2ccnc(-c3ccc(CN4CCOCC4)cc3)c2)nc1 [GW776245] | 9
54 | COc1cc2ncn(-c3cc(OCC4CCCO4)c(C(N)=O)s3)c2cc1OC (centres unmarked) [GSK204607] | 0
55 | COc1ccc(C2=C(Nc3cccc(C(=O)O)c3)C(=O)NC2=O)cc1 [SB-390765] | 22
56 | Fc1cc(Cl)ccc1Nc1ccnc2cc(-c3ccc(CN4CCCCC4)o3)ccc12 [GW560116] | 0
57 | O=c1cc(N2CCOCC2)nc2n(Cc3cccc(Cl)c3Cl)ccn12 [GSK2286295] | 43
58 | O=C(Nc1ccccc1)Nc1cccc(Oc2ccc3nccn3n2)c1 | 0
59 | Nc1ncnc2[nH]c(-c3ccccc3)nc12 [AH5015] | 4
60 | Cc1cccc(-c2nc(-c3ccc(S(C)(=O)=O)cc3)sc2-c2ccnc(NCCc3ccccc3)c2)c1 | 11
61 | O=C(Nc1n[nH]c2cc(-c3cccc(F)c3F)ccc12)C1CC1 [SB-733894] | 9
62 | CN1C(=O)C(Nc2ccc(Cl)c(C(=O)O)c2)=C(c2ccc(Cl)cc2)C1=O [SB-404290] | 0
63 | Cn1cncc1-c1ccc2ncnc(Nc3ccc(OCc4ccccc4)cc3)c2c1 [GW320571] | 0
64 | Cn1ccc2ncnc(Oc3cccc(C(=O)Nc4ccccc4)c3)c21 | 0
65 | Fc1cc(Cl)ccc1Nc1ccnc2cc(I)ccc12 [GW551191] | 0
66 | COc1cc2ncnc(Nc3ccc4nc(-c5ccccc5)[nH]c4c3)c2cc1OC.Cl [GW282450] | 0
67 | COc1cccc(-c2cc(-c3c[nH]nc3-c3ccccn3)ccn2)c1 [GW680338] | 25
68 | COc1ccc(CNC(=O)NC2CCN(c3ccnc(Nc4cc(OC)c(OC)c(OC)c4)n3)C2)cc1 (centres unmarked) [GSK1379748] | 0
